# Tests used:
# Test in all cases: DAPPL (digital affinity profiling via proximity ligation, sequencing); 10 mM Tris-HCl pH 7.5, 50 mM NaCl, 1 mM DTT, 4% glycerol, room temperature, 30 min; GST-TFs on glutathione beads, 16-mer random dsDNA library, 0.1% formaldehyde crosslink after washing; high values mean tight binding
# FEV = target: T1, FEV (Homo sapiens, UniProt Q99581 1-238); conditions: protein: recombinant; tags: N-terminal GST; dsDNA, one strand shown
# T1 sequence: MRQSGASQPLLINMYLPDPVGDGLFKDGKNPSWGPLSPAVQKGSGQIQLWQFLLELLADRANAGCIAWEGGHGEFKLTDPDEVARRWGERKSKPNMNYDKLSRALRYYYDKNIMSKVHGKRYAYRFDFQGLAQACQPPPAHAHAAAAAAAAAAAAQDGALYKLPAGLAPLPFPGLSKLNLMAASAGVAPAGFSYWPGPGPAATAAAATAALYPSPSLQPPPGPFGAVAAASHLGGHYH
# Method in brief: (§1)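 The binding signal reported is, for every hexamer, its read frequency for a factor over its read frequency for the tag-only sample. Reads came from pools of yeast-expressed, GST-fused human transcription factors on glutathione beads, barcoded with DNA and mixed with that sample, which were incubated with 200 nmole of a random double-stranded 16-mer DNA library in Tris/NaCl/DTT/glycerol buffer at room temperature for 30 min. After washing, the pools were crosslinked with 0.1% formaldehyde, proximity-ligated with BsaI/T4 ligase for 1 h at 37 °C, PCR-amplified and sequenced on an Illumina NextSeq500.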
# ETV5 = ETV5 (Homo sapiens, UniProt P41161 1-510); conditions: protein: recombinant; tags: N-terminal GST; dsDNA, one strand shown
# ETV5, sequence (P41161 whole entry): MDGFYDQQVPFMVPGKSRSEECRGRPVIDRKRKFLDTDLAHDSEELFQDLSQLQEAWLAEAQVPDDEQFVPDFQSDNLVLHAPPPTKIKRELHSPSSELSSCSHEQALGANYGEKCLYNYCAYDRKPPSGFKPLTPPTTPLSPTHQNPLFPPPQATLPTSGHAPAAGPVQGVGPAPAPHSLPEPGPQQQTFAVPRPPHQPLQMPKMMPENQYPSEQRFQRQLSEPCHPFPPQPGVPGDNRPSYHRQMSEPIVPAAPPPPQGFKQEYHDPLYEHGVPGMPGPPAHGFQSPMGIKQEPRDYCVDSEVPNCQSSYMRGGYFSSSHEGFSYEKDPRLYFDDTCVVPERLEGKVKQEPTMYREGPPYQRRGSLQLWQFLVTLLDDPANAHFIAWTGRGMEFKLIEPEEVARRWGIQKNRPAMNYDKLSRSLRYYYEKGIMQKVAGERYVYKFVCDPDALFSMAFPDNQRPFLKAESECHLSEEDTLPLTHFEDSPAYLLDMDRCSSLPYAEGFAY
# Method in brief: as §1
# HSF1 = HSF1 (Homo sapiens, UniProt Q00613 1-529); conditions: protein: recombinant; tags: N-terminal GST; chain copies: 3; dsDNA, one strand shown
# HSF1, sequence (Q00613 whole entry): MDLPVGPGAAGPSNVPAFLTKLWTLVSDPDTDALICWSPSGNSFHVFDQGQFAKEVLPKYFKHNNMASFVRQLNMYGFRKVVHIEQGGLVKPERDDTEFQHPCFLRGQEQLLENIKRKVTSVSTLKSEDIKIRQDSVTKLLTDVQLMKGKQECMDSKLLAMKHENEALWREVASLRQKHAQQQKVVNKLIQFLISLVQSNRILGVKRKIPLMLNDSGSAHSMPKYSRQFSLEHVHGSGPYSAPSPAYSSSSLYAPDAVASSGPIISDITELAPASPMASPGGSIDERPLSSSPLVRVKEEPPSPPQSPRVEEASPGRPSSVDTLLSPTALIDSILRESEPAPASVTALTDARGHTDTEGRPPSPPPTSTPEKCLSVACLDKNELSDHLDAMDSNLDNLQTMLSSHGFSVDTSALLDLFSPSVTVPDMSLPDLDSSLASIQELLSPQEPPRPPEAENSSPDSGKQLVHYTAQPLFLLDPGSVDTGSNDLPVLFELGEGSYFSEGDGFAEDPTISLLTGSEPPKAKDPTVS
# Method in brief: as §1
# SPIC = target: T2, SPIC (Homo sapiens, UniProt Q8N5J4 1-248); conditions: protein: recombinant; tags: N-terminal GST; dsDNA, one strand shown
# T2 sequence: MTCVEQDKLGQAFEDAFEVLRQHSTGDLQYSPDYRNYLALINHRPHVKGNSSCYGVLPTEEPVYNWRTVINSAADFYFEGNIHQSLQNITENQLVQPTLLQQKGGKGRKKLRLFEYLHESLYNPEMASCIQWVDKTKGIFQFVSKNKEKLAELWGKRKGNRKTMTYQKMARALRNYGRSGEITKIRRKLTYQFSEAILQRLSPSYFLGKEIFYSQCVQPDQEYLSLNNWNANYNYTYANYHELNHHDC
# Method in brief: as §1
# ELF4 = ELF4 (Homo sapiens, UniProt Q99607 1-663); conditions: protein: recombinant; tags: N-terminal GST; dsDNA, one strand shown
# ELF4, sequence (Q99607 whole entry): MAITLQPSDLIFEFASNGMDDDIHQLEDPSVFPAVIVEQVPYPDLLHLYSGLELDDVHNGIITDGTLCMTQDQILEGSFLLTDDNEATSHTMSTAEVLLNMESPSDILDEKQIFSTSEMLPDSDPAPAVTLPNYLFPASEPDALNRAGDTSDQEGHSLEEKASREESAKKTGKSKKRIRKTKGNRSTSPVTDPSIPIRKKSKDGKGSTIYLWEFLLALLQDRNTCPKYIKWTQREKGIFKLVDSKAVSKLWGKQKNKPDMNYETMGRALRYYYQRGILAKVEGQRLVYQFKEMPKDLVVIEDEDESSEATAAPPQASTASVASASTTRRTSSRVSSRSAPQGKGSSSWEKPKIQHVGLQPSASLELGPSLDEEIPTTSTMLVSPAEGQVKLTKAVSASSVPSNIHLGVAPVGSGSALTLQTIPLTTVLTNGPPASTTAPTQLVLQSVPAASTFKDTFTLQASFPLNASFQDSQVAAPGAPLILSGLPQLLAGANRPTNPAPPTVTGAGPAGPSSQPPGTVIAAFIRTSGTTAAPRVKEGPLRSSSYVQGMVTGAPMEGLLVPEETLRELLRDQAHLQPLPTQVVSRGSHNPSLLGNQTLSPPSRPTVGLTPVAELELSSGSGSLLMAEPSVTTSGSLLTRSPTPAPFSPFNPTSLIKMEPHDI
# Method in brief: as §1
# ELK4 = target: T3, ELK4 (Homo sapiens, UniProt P28324-2 1-405); conditions: protein: recombinant; tags: N-terminal GST; dsDNA, one strand shown
# T3 sequence: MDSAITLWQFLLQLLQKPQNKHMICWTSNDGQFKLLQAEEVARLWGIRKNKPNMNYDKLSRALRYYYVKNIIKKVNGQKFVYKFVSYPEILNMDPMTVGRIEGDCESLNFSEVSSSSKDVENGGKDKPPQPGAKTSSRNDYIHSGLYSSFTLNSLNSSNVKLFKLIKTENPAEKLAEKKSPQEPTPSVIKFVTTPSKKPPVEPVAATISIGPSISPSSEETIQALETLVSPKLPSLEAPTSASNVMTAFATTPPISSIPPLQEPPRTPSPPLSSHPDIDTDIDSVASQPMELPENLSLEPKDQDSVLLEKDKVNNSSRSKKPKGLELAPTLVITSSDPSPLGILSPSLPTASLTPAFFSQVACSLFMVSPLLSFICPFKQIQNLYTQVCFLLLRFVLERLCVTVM
# Method in brief: as §1
# ETV2 = target: T4, ETV2 (Homo sapiens, UniProt O00321 1-342); conditions: protein: recombinant; tags: N-terminal GST; dsDNA, one strand shown
# T4 sequence: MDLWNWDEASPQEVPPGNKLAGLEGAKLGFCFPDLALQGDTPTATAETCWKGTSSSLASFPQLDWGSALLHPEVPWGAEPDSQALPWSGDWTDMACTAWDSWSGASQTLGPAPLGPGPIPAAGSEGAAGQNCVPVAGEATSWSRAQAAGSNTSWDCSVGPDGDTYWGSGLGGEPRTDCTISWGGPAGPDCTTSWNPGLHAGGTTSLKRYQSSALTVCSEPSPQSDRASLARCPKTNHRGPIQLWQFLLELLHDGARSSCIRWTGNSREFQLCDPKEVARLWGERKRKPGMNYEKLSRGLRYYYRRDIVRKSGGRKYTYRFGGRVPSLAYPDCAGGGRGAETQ
# Method in brief: as §1
# ELF3 = target: T5, ELF3 (Homo sapiens, UniProt P78545 1-371); conditions: protein: recombinant; tags: N-terminal GST; dsDNA, one strand shown
# T5 sequence: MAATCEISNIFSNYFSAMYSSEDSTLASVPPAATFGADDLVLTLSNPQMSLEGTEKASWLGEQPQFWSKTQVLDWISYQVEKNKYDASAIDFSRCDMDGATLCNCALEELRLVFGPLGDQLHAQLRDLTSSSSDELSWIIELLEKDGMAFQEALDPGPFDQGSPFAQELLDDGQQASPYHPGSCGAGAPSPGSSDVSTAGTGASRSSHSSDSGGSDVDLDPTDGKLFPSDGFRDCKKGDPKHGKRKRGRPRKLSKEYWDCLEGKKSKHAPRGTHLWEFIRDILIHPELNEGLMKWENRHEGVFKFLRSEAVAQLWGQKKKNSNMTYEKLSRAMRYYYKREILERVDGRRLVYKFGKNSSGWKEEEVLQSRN
# Method in brief: as §1
# CRX = CRX (Homo sapiens, UniProt O43186 1-299); conditions: protein: recombinant; tags: N-terminal GST; dsDNA, one strand shown
# CRX, sequence (O43186 whole entry): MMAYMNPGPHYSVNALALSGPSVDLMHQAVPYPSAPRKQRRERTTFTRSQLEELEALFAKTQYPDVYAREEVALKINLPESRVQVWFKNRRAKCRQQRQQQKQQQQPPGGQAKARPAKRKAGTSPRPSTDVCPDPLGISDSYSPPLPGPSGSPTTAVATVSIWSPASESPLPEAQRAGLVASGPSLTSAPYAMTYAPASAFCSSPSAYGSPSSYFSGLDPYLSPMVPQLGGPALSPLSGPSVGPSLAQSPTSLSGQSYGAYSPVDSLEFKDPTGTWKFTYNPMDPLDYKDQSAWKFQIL
# Method in brief: as §1
# ETV1 = ETV1 (Homo sapiens, UniProt P50549 1-477); conditions: protein: recombinant; tags: N-terminal GST; dsDNA, one strand shown
# ETV1, sequence (P50549 whole entry): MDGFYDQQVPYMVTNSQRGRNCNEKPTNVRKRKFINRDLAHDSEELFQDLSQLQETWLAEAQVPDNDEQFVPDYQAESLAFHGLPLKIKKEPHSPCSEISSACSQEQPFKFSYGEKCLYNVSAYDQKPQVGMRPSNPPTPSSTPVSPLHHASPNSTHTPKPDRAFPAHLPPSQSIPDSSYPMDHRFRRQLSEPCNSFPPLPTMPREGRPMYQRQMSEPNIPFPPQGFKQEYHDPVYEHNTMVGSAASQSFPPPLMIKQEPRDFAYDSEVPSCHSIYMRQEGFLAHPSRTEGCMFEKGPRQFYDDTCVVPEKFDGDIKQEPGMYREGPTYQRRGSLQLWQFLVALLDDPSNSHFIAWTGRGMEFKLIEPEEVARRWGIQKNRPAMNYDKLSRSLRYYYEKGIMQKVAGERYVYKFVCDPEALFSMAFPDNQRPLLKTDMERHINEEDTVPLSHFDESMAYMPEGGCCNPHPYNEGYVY
# Method in brief: as §1
# ERF = target: T6, ERF (Homo sapiens, UniProt P50548 1-548); conditions: protein: recombinant; tags: N-terminal GST; dsDNA, one strand shown
# T6 sequence: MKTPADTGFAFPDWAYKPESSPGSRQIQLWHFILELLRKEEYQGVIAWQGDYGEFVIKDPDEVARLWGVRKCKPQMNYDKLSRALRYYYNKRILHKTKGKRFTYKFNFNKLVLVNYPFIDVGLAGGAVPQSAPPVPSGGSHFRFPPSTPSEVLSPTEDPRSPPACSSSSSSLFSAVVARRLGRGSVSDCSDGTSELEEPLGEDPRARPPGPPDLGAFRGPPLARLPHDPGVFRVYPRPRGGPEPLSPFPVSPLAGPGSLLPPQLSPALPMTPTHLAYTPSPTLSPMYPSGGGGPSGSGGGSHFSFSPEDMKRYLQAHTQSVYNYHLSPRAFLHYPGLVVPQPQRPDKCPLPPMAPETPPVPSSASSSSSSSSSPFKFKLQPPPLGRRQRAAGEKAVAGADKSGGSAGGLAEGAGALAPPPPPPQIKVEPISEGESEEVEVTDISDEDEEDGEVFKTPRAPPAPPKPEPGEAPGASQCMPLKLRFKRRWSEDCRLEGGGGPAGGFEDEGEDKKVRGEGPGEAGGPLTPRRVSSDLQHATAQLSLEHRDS
# Method in brief: as §1
# ETV3L = target: T7, ETV3L (Homo sapiens, UniProt Q6ZN32 1-361); conditions: protein: recombinant; tags: N-terminal GST; dsDNA, one strand shown
# T7 sequence: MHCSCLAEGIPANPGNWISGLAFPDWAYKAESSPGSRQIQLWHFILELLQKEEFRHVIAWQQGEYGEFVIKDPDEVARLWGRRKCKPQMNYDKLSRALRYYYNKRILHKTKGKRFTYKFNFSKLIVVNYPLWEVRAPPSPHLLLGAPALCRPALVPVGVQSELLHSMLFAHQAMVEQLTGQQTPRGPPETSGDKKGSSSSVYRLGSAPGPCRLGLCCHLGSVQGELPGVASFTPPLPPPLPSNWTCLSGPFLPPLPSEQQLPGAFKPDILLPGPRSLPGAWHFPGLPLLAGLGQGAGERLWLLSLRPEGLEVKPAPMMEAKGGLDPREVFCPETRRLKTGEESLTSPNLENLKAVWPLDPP
# Method in brief: as §1
# ETS2 = target: T8, ETS2 (Homo sapiens, UniProt P15036 1-469); conditions: protein: recombinant; tags: N-terminal GST; dsDNA, one strand shown
# T8 sequence: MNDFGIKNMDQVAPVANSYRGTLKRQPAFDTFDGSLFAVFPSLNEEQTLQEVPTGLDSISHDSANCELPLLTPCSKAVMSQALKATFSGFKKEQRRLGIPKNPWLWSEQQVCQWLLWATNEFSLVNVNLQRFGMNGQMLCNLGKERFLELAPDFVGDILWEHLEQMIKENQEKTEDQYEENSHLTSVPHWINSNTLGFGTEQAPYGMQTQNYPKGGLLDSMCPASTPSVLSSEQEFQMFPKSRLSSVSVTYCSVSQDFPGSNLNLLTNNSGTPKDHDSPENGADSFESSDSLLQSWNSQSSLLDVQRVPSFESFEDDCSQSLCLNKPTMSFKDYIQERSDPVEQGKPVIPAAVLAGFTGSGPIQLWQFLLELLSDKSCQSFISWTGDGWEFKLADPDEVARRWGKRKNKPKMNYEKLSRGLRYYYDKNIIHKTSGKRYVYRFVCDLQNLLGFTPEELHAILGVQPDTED
# Method in brief: as §1
# SPDEF = target: T9, SPDEF (Homo sapiens, UniProt O95238 1-335); conditions: protein: recombinant; tags: N-terminal GST; dsDNA, one strand shown
# T9 sequence: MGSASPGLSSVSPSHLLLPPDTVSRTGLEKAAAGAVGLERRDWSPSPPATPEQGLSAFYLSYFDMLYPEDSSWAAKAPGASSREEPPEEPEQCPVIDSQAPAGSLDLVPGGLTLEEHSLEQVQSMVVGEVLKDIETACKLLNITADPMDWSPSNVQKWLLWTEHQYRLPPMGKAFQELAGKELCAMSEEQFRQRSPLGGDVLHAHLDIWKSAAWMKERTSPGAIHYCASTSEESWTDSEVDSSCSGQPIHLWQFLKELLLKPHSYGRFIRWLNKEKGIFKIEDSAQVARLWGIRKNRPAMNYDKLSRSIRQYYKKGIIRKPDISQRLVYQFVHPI
# Method in brief: as §1
# ETV7 = target: T10, ETV7 (Homo sapiens, UniProt Q9Y603 1-341); conditions: protein: recombinant; tags: N-terminal GST; dsDNA, one strand shown
# T10 sequence: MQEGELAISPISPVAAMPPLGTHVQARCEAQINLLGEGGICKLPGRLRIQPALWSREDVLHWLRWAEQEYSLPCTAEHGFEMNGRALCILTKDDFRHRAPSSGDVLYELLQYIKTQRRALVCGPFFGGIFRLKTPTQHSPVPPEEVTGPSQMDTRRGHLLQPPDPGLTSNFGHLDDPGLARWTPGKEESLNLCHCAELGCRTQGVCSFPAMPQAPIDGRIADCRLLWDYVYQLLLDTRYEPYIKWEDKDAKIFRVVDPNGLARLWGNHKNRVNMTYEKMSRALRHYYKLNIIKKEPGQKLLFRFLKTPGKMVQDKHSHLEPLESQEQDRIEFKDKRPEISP
# Method in brief: as §1
# ELF5 = target: T11, ELF5 (Homo sapiens, UniProt Q9UKW6-2 1-255); conditions: protein: recombinant; tags: N-terminal GST; dsDNA, one strand shown
# T11 sequence: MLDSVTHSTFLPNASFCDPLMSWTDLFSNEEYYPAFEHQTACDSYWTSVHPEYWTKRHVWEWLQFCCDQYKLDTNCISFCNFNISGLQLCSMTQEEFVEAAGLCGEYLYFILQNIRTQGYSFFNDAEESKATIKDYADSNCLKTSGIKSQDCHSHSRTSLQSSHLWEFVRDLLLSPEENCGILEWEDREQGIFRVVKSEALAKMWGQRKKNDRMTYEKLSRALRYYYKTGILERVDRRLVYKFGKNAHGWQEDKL
# Method in brief: as §1
# ETV3 = target: T12, ETV3 (Homo sapiens, UniProt P41162-2 1-143); conditions: protein: recombinant; tags: N-terminal GST; dsDNA, one strand shown
# T12 sequence: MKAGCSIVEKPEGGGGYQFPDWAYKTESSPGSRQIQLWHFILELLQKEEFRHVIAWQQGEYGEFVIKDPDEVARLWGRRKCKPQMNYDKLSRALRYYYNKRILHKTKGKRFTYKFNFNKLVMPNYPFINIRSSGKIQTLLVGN
# Method in brief: as §1
# ETV6 = ETV6 (Homo sapiens, UniProt P41212 1-452); conditions: protein: recombinant; tags: N-terminal GST; dsDNA, one strand shown
# ETV6, sequence (P41212 whole entry): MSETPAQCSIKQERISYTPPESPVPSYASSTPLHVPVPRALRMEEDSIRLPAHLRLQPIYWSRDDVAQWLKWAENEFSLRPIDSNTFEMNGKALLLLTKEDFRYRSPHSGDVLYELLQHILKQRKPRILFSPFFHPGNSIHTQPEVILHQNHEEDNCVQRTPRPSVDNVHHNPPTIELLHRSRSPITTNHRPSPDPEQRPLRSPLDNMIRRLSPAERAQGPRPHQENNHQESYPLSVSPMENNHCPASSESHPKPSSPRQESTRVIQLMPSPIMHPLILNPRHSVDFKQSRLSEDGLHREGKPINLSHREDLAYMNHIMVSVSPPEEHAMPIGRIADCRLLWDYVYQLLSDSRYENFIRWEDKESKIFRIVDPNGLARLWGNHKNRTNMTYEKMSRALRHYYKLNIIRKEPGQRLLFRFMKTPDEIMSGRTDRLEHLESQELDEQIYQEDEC
# Method in brief: as §1
sequence,measurement,setting,value
TATCGA,binding signal,FEV,"1.2 fold enrichment (6-mer frequency, TF over GST control)"
same,binding signal,ETV5,"1.29 fold enrichment (6-mer frequency, TF over GST control)"
same,binding signal,HSF1,"1.83 fold enrichment (6-mer frequency, TF over GST control)"
same,binding signal,SPIC,"1.28 fold enrichment (6-mer frequency, TF over GST control)"
same,binding signal,ELF4,"1.34 fold enrichment (6-mer frequency, TF over GST control)"
same,binding signal,ELK4,"1.37 fold enrichment (6-mer frequency, TF over GST control)"
same,binding signal,ETV2,"1.44 fold enrichment (6-mer frequency, TF over GST control)"
same,binding signal,ELF3,"1.55 fold enrichment (6-mer frequency, TF over GST control)"
same,binding signal,CRX,"1.59 fold enrichment (6-mer frequency, TF over GST control)"
same,binding signal,ETV1,"1.31 fold enrichment (6-mer frequency, TF over GST control)"
same,binding signal,ERF,"1.38 fold enrichment (6-mer frequency, TF over GST control)"
same,binding signal,ETV3L,"1.41 fold enrichment (6-mer frequency, TF over GST control)"
same,binding signal,ETS2,"1.44 fold enrichment (6-mer frequency, TF over GST control)"
same,binding signal,SPDEF,"1.34 fold enrichment (6-mer frequency, TF over GST control)"
same,binding signal,ETV7,"1.32 fold enrichment (6-mer frequency, TF over GST control)"
same,binding signal,ELF5,"1.18 fold enrichment (6-mer frequency, TF over GST control)"
same,binding signal,ETV3,"1.25 fold enrichment (6-mer frequency, TF over GST control)"
same,binding signal,ETV6,"1.35 fold enrichment (6-mer frequency, TF over GST control)"
